From PubChem BioAssay (NCI) come the findings set out here.

The panel holds about 83,000 compounds, 20% with a hit somewhere; the sample as a whole holds those more often.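 Plates (96-well) were seeded with cells, treated with compound at one concentration, and incubated for 48 hours before percent growth was determined.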 Active and inactive are the calls of the source. Rule for the calls: active = growth percent below 10; inactive = the rest.

For this experiment, the system named is SK-MEL-2 melanoma. Briefly: NCI-60 one-dose screen, 48 h (100 = growth as untreated, 0 = no growth, -100 = all killed). Conditions: 10 µM unless noted.
Regarding `CN(C)c1ccc2nc3ccc(=[N+](C)C)c([N+](=O)[O-])c-3sc2c1`, the growth was 47.2% (inactive). The figure for `COc1cc(C(=O)/C=C/c2c(Cl)nc3sccn23)cc(OC)c1OC` is 86.1% (inactive); for `CNc1ccc(Nc2cccc(C)c2)c2c1C(=O)c1ccccc1C2=O` it is 60% (inactive); for `Cc1cc(O)c(C2=NN(c3ccc(S(N)(=O)=O)cc3)C(c3ccccc3O)C2)cc1Cl` (stereo not drawn) it is 17.4% (inactive). The result for `CCN1C(=O)N(CC)C2Nn3c(s/c(=C4\C(=O)N(CCC(C)C)c5ccccc54)c3=O)=NC21` (stereo not drawn) reads 87.7% (inactive); that for `C=C(C)[C@@H]1CC[C@]2(N=C=O)CC[C@]3(C)[C@H](CC[C@@H]4[C@@]5(C)Cc6c([nH]c7ccccc67)C(C)(C)[C@@H]5CC[C@]43C)[C@@H]12`, 108% (inactive).

As for `O=C1CSC(c2c(Cl)cccc2Cl)N1c1nc(Cl)cc(=O)[nH]1` (stereo not drawn), the growth was 78.3% (inactive). In the case of `COc1ccc(OC)c(/C=C/C(=O)N/N=C/c2ccccc2)c1`, the growth was -1.33% (active).

Regarding `Oc1ccc(-c2nc3ccc4[nH]ncc4c3c3c2CCCC3)c2cccnc12`, the growth was 5.36% (active). The figure for `Cc1cc(O)c(C2=NN(c3ccc(S(N)(=O)=O)cc3)C(/C=C/c3ccccc3)C2)cc1Cl` (stereo not drawn) is 34.1% (inactive); for `COc1ccc(C2=Nn3c(nnc3-c3cc(Cl)cc(Cl)c3Cl)SC2)cc1` it is 22.4% (inactive).

As to `O=S(=O)(NCCCNc1cc(-c2c(-c3cccc(O)c3)nc3sccn23)ccn1)c1cccc2ccccc12`, the growth is 59.8% (inactive). The result for `c1cc(-c2nnc(SSc3ncnc4nc[nH]c34)o2)ccn1` reads 15.9% (inactive).
